Results published in PubChem BioAssay AID1159580 (chemical genetic matrix, 2015).
Where “and” joins values, the source holds several entries; their conditions need not be identical. Identical values can stand only once. Screen size: about 5,500 compounds; about 2,000 (36%) were called active. Roughly 18% stayed inconclusive and do not appear here. No stated cut-off is given here; in the data, active means normalized growth mostly below about 0.91 (no sharp cut-off); inconclusive means no clear call, values can overlap the other calls; inactive means mostly above about 0.92. The list shows a part of the results.

Assay: chemical genetic growth profiling, strain panel (AID 1159580);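 further: tested at 20 µM; growth read once vehicle control cultures reached saturation at 30 °C; 1 = growth at the plate median or of vehicle wells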
Settings: S. cerevisiae deletion strains, growth OD
[1] = locus YAL013W, strain DEP1, stronger effect = lower value
[2] = locus YBR229C, strain ROT2, stronger effect = lower value
[3] = locus YDL101C, strain DUN1, stronger effect = lower value
[4] = locus YEL061C, strain CIN8, stronger effect = lower value
[5] = locus YGR078C, strain PAC10, stronger effect = lower value
[6] = locus YHR030C, strain SLT2, stronger effect = lower value
[7] = locus YJR043C, strain POL32, stronger effect = lower value
[8] = locus YLR039C, strain RIC1, stronger effect = lower value
[9] = locus YLR262C, strain YPT6, stronger effect = lower value
[10] = locus YNL128W, strain TEP1, stronger effect = lower value
[11] = locus YNL153C, strain GIM3, stronger effect = lower value
[12] = locus YPL241C, strain CIN2, stronger effect = lower value

Measured: normalized growth

CC[C@]12CCCN3CCc4c(n(c5ccccc45)[C@](O)(C(=O)OC)C1)[C@@H]32
inactive: [1] 0.984 | locus YAL021C, strain ccr4, stronger effect = lower value 0.986 | locus YAL026C, strain drs2, stronger effect = lower value 0.983 | locus YAL030W, strain snc1, stronger effect = lower value 0.984 | locus YBL061C, strain skt5, stronger effect = lower value 0.979 | locus YBR009C, strain hhf1, stronger effect = lower value 0.999 | locus YBR021W, strain FUR4, stronger effect = lower value 0.998 | locus YBR023C, strain chs3, stronger effect = lower value 0.991 | locus YBR171W, strain sec66, stronger effect = lower value 0.983 | [2] 0.951 | locus YBR231C, strain swc5, stronger effect = lower value 0.994 | locus YBR279W, strain paf1, stronger effect = lower value 0.98 | locus YCL011C, strain gbp2, stronger effect = lower value 0.985 | locus YCL016C, strain dcc1, stronger effect = lower value 0.966 | locus YCL029C, strain bik1, stronger effect = lower value 0.978 | locus YCL061C, strain MRC1, stronger effect = lower value 0.986 | locus YCL069W, strain vba3, stronger effect = lower value 0.987 | locus YCR088W, strain abp1, stronger effect = lower value 0.981 | locus YDL005C, strain med2, stronger effect = lower value 0.96 | locus YDL035C, strain GPR1, stronger effect = lower value 0.966 | locus YDL040C, strain nat1, stronger effect = lower value 0.989 | locus YDL074C, strain BRE1, stronger effect = lower value 0.991 | [3] 0.977 | locus YDL185W, strain tfp1, stronger effect = lower value 0.964 | locus YDL192W, strain arf1, stronger effect = lower value 0.979 | locus YDR001C, strain nth1, stronger effect = lower value 0.98 | locus YDR069C, strain doa4, stronger effect = lower value 0.991 | locus YDR101C, strain arx1, stronger effect = lower value 0.964 | locus YDR137W, strain rgp1, stronger effect = lower value 0.954 | locus YDR159W, strain sac3, stronger effect = lower value 1.01 | locus YDR162C, strain NBP2, stronger effect = lower value 0.97 | locus YDR195W, strain ref2 0.952 | locus YDR297W, strain sur2, stronger effect = lower value 0.99 | locus YDR318W, strain mcm21, stronger effect = lower value 1 | locus YDR334W, strain swr1, stronger effect = lower value 0.975 | locus YDR335W, strain msn5, stronger effect = lower value 0.979 | locus YDR388W, stronger effect = lower value 0.978 | locus YDR392W, strain spt3, stronger effect = lower value 0.946 | locus YDR502C, strain sam2, stronger effect = lower value 0.978 | locus YEL003W, strain gim4, stronger effect = lower value 0.984 | locus YEL037C, strain rad23, stronger effect = lower value 0.979 | locus YEL061C, strain CIN8 (second series), stronger effect = lower value 0.986 | [4] 0.982 | locus YER015W, strain faa2, stronger effect = lower value 0.985 | locus YER016W, strain bim1, stronger effect = lower value 0.969 | locus YER110C, stronger effect = lower value 0.979 | locus YER111C, strain swi4, stronger effect = lower value 0.978 | locus YER155C, strain BEM2 (second series), stronger effect = lower value 0.958 | locus YER155C, strain BEM2, stronger effect = lower value 0.995 | locus YER167W, strain BCK2, stronger effect = lower value 0.996 | locus YFR010W, strain ubp6, stronger effect = lower value 0.998 | locus YGL078C, strain dbp3, stronger effect = lower value 0.997 | locus YGL086W, strain mad1, stronger effect = lower value 0.977 | locus YGL167C, strain pmr1, stronger effect = lower value 0.979 | locus YGL173C, strain kem1, stronger effect = lower value 0.984 | locus YGL227W, strain vid30, stronger effect = lower value 0.981 | locus YGL240W, strain doc1, stronger effect = lower value 1.02 | locus YGL248W, strain PDE1, stronger effect = lower value 0.993 | locus YGL253W, strain hxk2, stronger effect = lower value 0.981 | [5] 0.982 | locus YGR135W, strain pre9, stronger effect = lower value 1.04 | locus YGR252W, strain gcn5, stronger effect = lower value 1.07 | locus YHR013C, strain ard1, stronger effect = lower value 0.953 | locus YHR027C, strain rpn1, stronger effect = lower value 0.991 | [6] 0.992 and 0.98 | locus YHR079C, strain IRE1 (second series), stronger effect = lower value 0.961 | locus YHR079C, strain IRE1, stronger effect = lower value 0.964 | locus YHR094C, strain hxt1, stronger effect = lower value 0.981 | locus YHR129C, strain ARP1, stronger effect = lower value 0.988 | locus YHR142W, strain chs7, stronger effect = lower value 0.964 | locus YHR200W, strain rpn10, stronger effect = lower value 0.971 | locus YIL066C, strain RNR3, stronger effect = lower value 0.977 | locus YIL073C, strain SPO22, stronger effect = lower value 0.965 | locus YIL125W, strain kgd1, stronger effect = lower value 0.988 | locus YIR030C, strain dcg1, stronger effect = lower value 0.99 | locus YJL092W, strain hpr5, stronger effect = lower value 0.993 | locus YJL095W, strain BCK1 (second series), stronger effect = lower value 0.973 | locus YJL095W, strain BCK1, stronger effect = lower value 1.01 and 0.994 | locus YJL115W, strain asf1, stronger effect = lower value 1 | locus YJL129C, strain trk1, stronger effect = lower value 0.974 | locus YJL134W, strain LCB3, stronger effect = lower value 0.99 | locus YJL154C, strain vps35, stronger effect = lower value 0.968 | locus YJL164C, strain tpk1, stronger effect = lower value 0.997 | locus YJL166W, strain qcr8, stronger effect = lower value 1.01 | locus YJL168C, strain set2, stronger effect = lower value 0.984 | locus YJL187C, strain SWE1 (second series), stronger effect = lower value 0.979 | locus YJL187C, strain SWE1, stronger effect = lower value 0.985 | [7] 0.977 | locus YJR066W, strain TOR1, stronger effect = lower value 0.925 | locus YKL009W, strain mrt4, stronger effect = lower value 0.985 | locus YKL068W, stronger effect = lower value 0.987 | locus YKL085W, strain MDH1 (second series), stronger effect = lower value 0.997 | locus YKL085W, strain MDH1, stronger effect = lower value 0.997 | locus YKL160W, strain elf1, stronger effect = lower value 0.962 | locus YKR001C, strain vps1, stronger effect = lower value 0.977 | locus YKR026C, strain gcn3, stronger effect = lower value 0.988 | locus YKR091W, strain srl3, stronger effect = lower value 0.982 | locus YLL001W, strain dnm1, stronger effect = lower value 0.986 | locus YLL026W, stronger effect = lower value 1 | locus YLL041C, strain sdh2, stronger effect = lower value 0.987 | locus YLR027C, strain aat2, stronger effect = lower value 0.989 | [8] 1.03 | locus YLR058C, strain SHM2, stronger effect = lower value 0.976 | locus YLR102C, strain apc9, stronger effect = lower value 0.982 | locus YLR113W, strain HOG1, stronger effect = lower value 0.976 | locus YLR221C, strain rsa3, stronger effect = lower value 1 | locus YLR258W, strain gsy2, stronger effect = lower value 0.964 | locus YLR262C, strain YPT6 (second series), stronger effect = lower value 0.977 | [9] 0.912 | locus YLR268W, strain sec22, stronger effect = lower value 0.963 | locus YLR320W, strain mms22, stronger effect = lower value 0.995 | locus YLR330W, strain CHS5, stronger effect = lower value 0.988 | locus YLR342W, strain FKS1 (second series), stronger effect = lower value 0.997 | locus YLR342W, strain FKS1, stronger effect = lower value 0.989 | locus YLR357W, strain rsc2, stronger effect = lower value 0.953 | locus YLR370C, strain arc18, stronger effect = lower value 0.975 | locus YLR371W, strain rom2, stronger effect = lower value 0.987 | locus YLR384C, strain iki3, stronger effect = lower value 0.977 | locus YLR418C, strain cdc73, stronger effect = lower value 0.989 | locus YML016C, strain PPZ1, stronger effect = lower value 0.991 | locus YML032C, strain rad52, stronger effect = lower value 0.967 | locus YML120C, strain ndi1, stronger effect = lower value 0.99 | locus YML124C, strain tub3, stronger effect = lower value 0.989 | locus YMR058W, strain fet3, stronger effect = lower value 0.983 | locus YMR078C, strain ctf18, stronger effect = lower value 0.977 | locus YMR125W, strain sto1, stronger effect = lower value 0.98 | locus YMR129W, stronger effect = lower value 0.985 | locus YMR205C, strain PFK2, stronger effect = lower value 0.97 | locus YMR223W, strain ubp8, stronger effect = lower value 1.03 | locus YMR231W, strain pep5, stronger effect = lower value 0.982 | locus YMR307W, strain GAS1, stronger effect = lower value 0.967 | locus YNL067W, strain RPL9B, stronger effect = lower value 0.987 | locus YNL071W, strain lat1, stronger effect = lower value 0.981 | [10] 0.974 | [11] 0.994 | locus YNL183C, strain NPR1, stronger effect = lower value 0.915 | locus YNL209W, strain ssb2, stronger effect = lower value 0.988 | locus YNL233W, strain BNI4, stronger effect = lower value 0.99 | locus YNL248C, strain rpa49, stronger effect = lower value 0.99 | locus YNL250W, strain rad50, stronger effect = lower value 0.984 | locus YNL271C, strain bni1, stronger effect = lower value 0.986 | locus YNL298W, strain CLA4, stronger effect = lower value 0.987 | locus YNL307C, strain MCK1, stronger effect = lower value 0.981 | locus YNL322C, strain KRE1 (second series), stronger effect = lower value 0.969 | locus YNR049C, strain mso1, stronger effect = lower value 0.978 | locus YNR052C, strain pop2, stronger effect = lower value 0.993 | locus YOL012C, strain htz1 0.992 | locus YOL147C, strain pex11, stronger effect = lower value 0.989 | locus YOR001W, strain rrp6, stronger effect = lower value 1.02 | locus YOR061W, strain CKA2, stronger effect = lower value 0.976 | locus YOR069W, strain VPS5, stronger effect = lower value 0.992 | locus YOR070C, strain gyp1, stronger effect = lower value 0.995 | locus YOR080W, strain dia2, stronger effect = lower value 0.972 | locus YOR083W, strain WHI5, stronger effect = lower value 0.98 | locus YOR106W, strain vam3, stronger effect = lower value 0.984 | locus YOR136W, strain idh2, stronger effect = lower value 0.969 | locus YOR144C, strain elg1, stronger effect = lower value 0.984 | locus YOR184W, strain ser1, stronger effect = lower value 0.98 | locus YOR231W, strain MKK1, stronger effect = lower value 1.01 | locus YOR265W, strain rbl2, stronger effect = lower value 0.995 | locus YOR270C, strain vph1, stronger effect = lower value 0.988 | locus YOR290C, strain snf2, stronger effect = lower value 0.979 | locus YOR316C, strain cot1, stronger effect = lower value 0.968 | locus YPL051W, strain arl3, stronger effect = lower value 0.971 | locus YPL078C, strain atp4, stronger effect = lower value 0.973 | locus YPL106C, strain sse1, stronger effect = lower value 0.959 | locus YPL240C, strain hsp82, stronger effect = lower value 0.985 | [12] 0.967 | locus YPL256C, strain CLN2, stronger effect = lower value 0.984 | locus YPR119W, strain clb2, stronger effect = lower value 0.975 | locus YPR141C, strain kar3, stronger effect = lower value 0.979 | locus YPR163C, strain tif3, stronger effect = lower value 0.974 | locus YPR167C, strain met16, stronger effect = lower value 0.995 | strain wtn01, stronger effect = lower value 1

CCOC(=O)c1c(C)n(-c2ccccc2)c2ccc(O)cc12
inactive: [1] 0.998 | [2] 1 | [3] 0.995 | locus YDR150W, strain NUM1, stronger effect = lower value 1 | [4] 0.965 | [5] 0.995 | [6] 0.923 | locus YHR087W, strain rtc3, stronger effect = lower value 0.993 | [7] 1.03 | locus YJR075W, strain HOC1, stronger effect = lower value 0.989 | [8] 1.02 | locus YLR058C, strain SHM2 (second series), stronger effect = lower value 0.985 | locus YLR085C, strain ARP6, stronger effect = lower value 0.931 | [9] 0.984 | locus YML094W, strain GIM5, stronger effect = lower value 0.94 | locus YMR219W, strain ESC1, stronger effect = lower value 0.999 | locus YMR263W, strain SAP30, stronger effect = lower value 0.956 | [10] 0.99 | [11] 0.976 | locus YNL322C, strain KRE1, stronger effect = lower value 0.998 | locus YNR030W, strain Alg12, stronger effect = lower value 0.963 | locus YPL055C, strain LGE1, stronger effect = lower value 0.982 | [12] 0.979 | locus YPR135W, strain CTF4, stronger effect = lower value 0.911
